Screens (PubChem)
Most compounds without a hit are left out; they make up all but 1.8% or so of the library.
NadD block: inhibitors of S. aureus NadD, primary screen, biochemical, colorimetric, uHTS. Nicotinate-nucleotide adenylyltransferase NadD (Staphylococcus aureus N315). purified NadD enzyme, colorimetric absorbance read-out. inhibition, % at 20 µM. 360,000 tested, 0.78% active. AID 602399, 2012; in the data active means inhibition above about 26%
p-CIP stab down: p/CIP-EGFP fusion destabilizers, primary screen, fluorescence, F442A cells; AID 1984, 2009; decrease of EGFP signal, % at 10 µM; 290,000 tested, 0.01% active; 16 h;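 active means EGFP signal decrease of at least 30% at 10 µM or well 3 SD below plate mean, unless failing retest; inactive means the rest, including hits failing retest or dose response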
SUMO HTRF inh: inhibitors of in vitro SUMOylation cascade, primary screen, biochemical, HTRF, uHTS. SUMO-conjugating enzyme UBC9 (Homo sapiens), P63279. HTRF SUMOylation assay, SAE1/SAE2 + UBC9. inhibition, % at 35 µM. 290,000 tested, 0.36% active. AID 2006, 2009; in the data active means inhibition above about 50%, passing the limit was not always enough
PHOSPHO1 inh: PubChem AID 1565; Phosphoethanolamine/phosphocholine phosphatase (Homo sapiens), Q8TCT1; recombinant PHOSPHO1, absorbance phosphatase assay; inhibition, % at 13.3 µM; 290,000 tested, 1.1% active; in the data active means inhibition above about 60%
Hits are given with their value.

How did Cc1ccc(CSc2nnc(-c3ccccc3N)c(=O)[nH]2)cc1 do in these assays?
NadD block: inactive; p-CIP stab down: inactive; SUMO HTRF inh: inactive; PHOSPHO1 inh: 102

How did COc1cc(NS(=O)(=O)c2ccc(NC(=S)NC(=O)c3sc4ccccc4c3Cl)cc2)nc(OC)n1 do in these assays?
NadD block: inactive; p-CIP stab down: inactive; SUMO HTRF inh: inactive; PHOSPHO1 inh: inactive

What do the screens show for `CC(C)OCCOc1ccc2oc(-c3ccco3)cc(=O)c2c1`?
NadD block: inactive; p-CIP stab down: inactive; SUMO HTRF inh: inactive; PHOSPHO1 inh: inactive

Results for NC(=S)n1[nH]c(-c2ccc([N+](=O)[O-])cc2)c(N=Nc2cccc(Cl)c2)c1=O ?
NadD block: 93.4; p-CIP stab down: inactive; PHOSPHO1 inh: inactive

What do the screens show for `COCCCNc1nc2nonc2nc1N1CCC(C(C)N2CCOCC2)CC1` (centres undefined)?
NadD block: inactive; p-CIP stab down: inactive; SUMO HTRF inh: inactive; PHOSPHO1 inh: 70

Results for COc1ccc(-c2nc(CN3CCN(c4ncnc5ccccc45)CC3)c(C)o2)c(OC)c1 ?
NadD block: inactive; p-CIP stab down: inactive; SUMO HTRF inh: inactive; PHOSPHO1 inh: 64.2

How did O=C(CSc1nnnn1C1CCCC1)Nc1ccc(F)cc1 do in these assays?
NadD block: inactive; p-CIP stab down: inactive; SUMO HTRF inh: inactive; PHOSPHO1 inh: 62.3

What do the screens show for `Cc1c(NC(=O)CSc2nnc3c4ccccc4n(CCc4ccccc4)c3n2)c(=O)n(-c2ccccc2)n1C`?
NadD block: inactive; p-CIP stab down: inactive; SUMO HTRF inh: inactive; PHOSPHO1 inh: 63.9

How did O=C(NC(=S)N1CC=CCC1)c1ccccc1 do in these assays?
NadD block: inactive

How did CCOC(=O)C1=NN(c2cccc(C)c2)C2(S1)SC(C(C)=O)=C(C)N2c1ccccc1 (centres undefined) do in these assays?
NadD block: inactive; p-CIP stab down: inactive; SUMO HTRF inh: inactive; PHOSPHO1 inh: 62.5

What do the screens show for `Cc1ccccc1-n1c(SCC(=O)c2cc(C)n(C)c2C)nnc1-c1cccnc1`?
NadD block: inactive; p-CIP stab down: inactive; SUMO HTRF inh: inactive; PHOSPHO1 inh: 86.5

How did O=C(NC(=S)Nc1ccc(F)c(Cl)c1)C1CC1 do in these assays?
NadD block: inactive; p-CIP stab down: inactive; SUMO HTRF inh: inactive; PHOSPHO1 inh: inactive

What do the screens show for `Cc1cccc(NC(=O)CSc2ncnc3nc[nH]c23)c1C`?
NadD block: inactive; p-CIP stab down: inactive; SUMO HTRF inh: inactive; PHOSPHO1 inh: 99

Results for Cc1cccc(NC(=S)NNC(=O)c2cccc([N+](=O)[O-])c2)c1 ?
NadD block: inactive; p-CIP stab down: inactive; SUMO HTRF inh: inactive; PHOSPHO1 inh: inactive

What do the screens show for `COc1cccc(C(=O)/C=C/Nc2ccc(S(=O)(=O)Nc3cc(OC)nc(OC)n3)cc2)c1`?
NadD block: inactive; p-CIP stab down: inactive; SUMO HTRF inh: inactive; PHOSPHO1 inh: inactive

How did NC(=O)CC(NC(=O)Cc1cccc2ccccc12)c1ccc(NCCc2ccc(F)cc2)c([N+](=O)[O-])c1 (centres undefined) do in these assays?
NadD block: inactive; p-CIP stab down: inactive; SUMO HTRF inh: inactive; PHOSPHO1 inh: inactive

What do the screens show for `CCOC(=O)C(C(=O)Nc1ccccn1)C1CCCCC1` (centres undefined)?
NadD block: inactive; p-CIP stab down: inactive; SUMO HTRF inh: inactive; PHOSPHO1 inh: 70

What do the screens show for `CCOC(=O)N1CCN(c2ccc(Cl)cc2)CC1`?
NadD block: inactive; p-CIP stab down: inactive; SUMO HTRF inh: inactive; PHOSPHO1 inh: inactive

Results for COc1cccc(/C=C2/SC(=S)N(CC(=O)NNC(=O)c3ccccc3OC)C2=O)c1 ?
NadD block: 39.3; p-CIP stab down: inactive; SUMO HTRF inh: inactive; PHOSPHO1 inh: inactive

Results for O=S(=O)(c1ccccc1)N1CCN(CCO)CC1 ?
NadD block: inactive; p-CIP stab down: inactive; SUMO HTRF inh: inactive; PHOSPHO1 inh: inactive

How did COc1ccc2c(c1)c(C(=O)CN1CCC3(CC1)OCCO3)c(C)n2C do in these assays?
NadD block: inactive; p-CIP stab down: inactive; SUMO HTRF inh: inactive; PHOSPHO1 inh: 97.2

What do the screens show for `CSc1ccccc1OCc1cc(C(=O)N(C)C(C)c2ccccn2)no1` (centres undefined)?
NadD block: inactive; p-CIP stab down: inactive; SUMO HTRF inh: inactive; PHOSPHO1 inh: 61.0

How did O=[N+]([O-])c1ccc(N/N=C/c2cccc(O)c2O)c(S(=O)(=O)N2CCOCC2)c1 do in these assays?
NadD block: inactive; p-CIP stab down: inactive; SUMO HTRF inh: 50.9; PHOSPHO1 inh: inactive

Results for O=C(CC(c1ccccc1)c1ccccc1)N1CCN(c2ccccn2)CC1 ?
NadD block: inactive; p-CIP stab down: inactive; SUMO HTRF inh: inactive; PHOSPHO1 inh: 65.6
